# Measurements: the supplement of paper PMC10849652
# Of roughly 8,800 targets only a part is listed; those with a hit were picked by preference. About 0.5% of all pairs of compound and target were hits.
# Tests used:
# Test in all cases: log2 fold change, soluble protein after heating vs DMSO (PISA); higher = thermal stabilisation; K562 lysate, 10 uM; active = over 0.2 and 3.5 SD of the protein, either way, in both replicates (recomputed)
# lapatinib = compound: CS(=O)(=O)CCNCc1ccc(-c2ccc3ncnc(Nc4ccc(OCc5cccc(F)c5)c(Cl)c4)c3c2)o1 [lapatinib]
# In short: (§1)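 Values give the log-two fold change in thermal stability against solvent controls, from duplicates. Crude K562 extract at 1 mg/mL protein, made by dounce homogenisation in PBS pH 7.4 with 1 mM MgCl2, was treated with 10 μM compound for 30 min. After 3 min heating across 48°C-58°C, aliquots were pooled, adjusted to 0.5% NP-40 at 4°C and centrifuged at 21,000xg for 90 min. The supernatant was measured by TMTpro 16plex LC-MS/MS with channel sums equalised.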
# pictilisib = compound: CS(=O)(=O)N1CCN(Cc2cc3nc(-c4cccc5[nH]ncc45)nc(N4CCOCC4)c3s2)CC1 [pictilisib]
# In short: as §1
# crizotinib = compound: C[C@@H](Oc1cc(-c2cnn(C3CCNCC3)c2)cnc1N)c1c(Cl)ccc(F)c1Cl [crizotinib]
# In short: as §1
# [1] = compound: C[C@H](C1=CC=C(C=C1)C(=O)NC2=C3C=CNC3=NC=C2)N
# In short: as §1
# duvelisib = compound: C[C@H](Nc1ncnc2nc[nH]c12)c1cc2cccc(Cl)c2c(=O)n1-c1ccccc1 [duvelisib]
# In short: as §1
# gandotinib = compound: Cc1cc(Nc2cc(CN3CCOCC3)c3nc(C)c(Cc4ccc(Cl)cc4F)n3n2)n[nH]1 [gandotinib]
# In short: as §1
# tozasertib = compound: Cc1cc(Nc2cc(N3CCN(C)CC3)nc(Sc3ccc(NC(=O)C4CC4)cc3)n2)n[nH]1 [tozasertib]
# In short: as §1
# doramapimod = compound: Cc1ccc(-n2nc(C(C)(C)C)cc2NC(=O)Nc2ccc(OCCN3CCOCC3)c3ccccc23)cc1 [doramapimod]
# In short: as §1
# bafetinib = compound: Cc1ccc(NC(=O)c2ccc(CN3CC[C@H](N(C)C)C3)c(C(F)(F)F)c2)cc1Nc1nccc(-c2cncnc2)n1 [bafetinib]
# In short: as §1
# [2] = compound: Cc1cccc(CC(=O)N2CCc3c2ccc(-c2cn(C)c4ncnc(N)c24)c3F)n1
# In short: as §1
# nilotinib = compound: Cc1cn(-c2cc(NC(=O)c3ccc(C)c(Nc4nccc(-c5cccnc5)n4)c3)cc(C(F)(F)F)c2)cn1 [nilotinib]
# In short: as §1
# [3] = compound: Cc1nc(Nc2n[nH]c3c2CN(C(=O)N[C@H](CN(C)C)c2ccccc2)C3(C)C)c2sccc2n1
# In short: as §1
# dasatinib = compound: Cc1nc(Nc2ncc(C(=O)Nc3c(C)cccc3Cl)s2)cc(N2CCN(CCO)CC2)n1 [dasatinib]
# In short: as §1
# [4] = compound: Cc1ncc(-c2ccnc(Nc3ccc(S(C)(=O)=O)cc3)n2)n1C(C)C
# In short: as §1
# [5] = compound: Cn1cc(-c2ccc3c(c2)CCN3C(=O)Cc2cccc(C(F)(F)F)c2)c2c(N)ncnc21
# In short: as §1
# quisinostat = compound: Cn1cc(CNCC2CCN(c3ncc(C(=O)NO)cn3)CC2)c2ccccc21 [quisinostat]
# In short: as §1
# tipifarnib = compound: Cn1cncc1[C@@](N)(c1ccc(Cl)cc1)c1ccc2c(c1)c(-c1cccc(Cl)c1)cc(=O)n2C [tipifarnib]
# In short: as §1
# [6] = compound: NC(=O)Nc1cc(-c2cccc(F)c2)sc1C(=O)N[C@H]1CCCNC1
# In short: as §1
# [7] = compound: NC(=O)c1cnc(N[C@@H]2CCCC[C@@H]2N)nc1Nc1cccc(-n2nccn2)c1
# In short: as §1
# [8] = compound: NC1(c2ccc(-c3nc4ccn5c(=O)[nH]nc5c4cc3-c3ccccc3)cc2)CCC1
# In short: as §1
# UniProt Q13155, sequence (Q13155 whole entry, looked up): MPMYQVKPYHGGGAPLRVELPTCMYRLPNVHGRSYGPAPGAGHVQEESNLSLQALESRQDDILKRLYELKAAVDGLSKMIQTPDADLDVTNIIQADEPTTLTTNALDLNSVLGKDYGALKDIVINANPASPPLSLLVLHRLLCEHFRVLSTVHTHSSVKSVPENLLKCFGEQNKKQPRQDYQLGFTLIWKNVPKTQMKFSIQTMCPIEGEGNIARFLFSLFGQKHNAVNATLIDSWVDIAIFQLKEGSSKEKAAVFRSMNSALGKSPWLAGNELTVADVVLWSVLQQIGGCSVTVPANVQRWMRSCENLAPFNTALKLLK
# UniProt Q96NW4, sequence (Q96NW4 whole entry, looked up): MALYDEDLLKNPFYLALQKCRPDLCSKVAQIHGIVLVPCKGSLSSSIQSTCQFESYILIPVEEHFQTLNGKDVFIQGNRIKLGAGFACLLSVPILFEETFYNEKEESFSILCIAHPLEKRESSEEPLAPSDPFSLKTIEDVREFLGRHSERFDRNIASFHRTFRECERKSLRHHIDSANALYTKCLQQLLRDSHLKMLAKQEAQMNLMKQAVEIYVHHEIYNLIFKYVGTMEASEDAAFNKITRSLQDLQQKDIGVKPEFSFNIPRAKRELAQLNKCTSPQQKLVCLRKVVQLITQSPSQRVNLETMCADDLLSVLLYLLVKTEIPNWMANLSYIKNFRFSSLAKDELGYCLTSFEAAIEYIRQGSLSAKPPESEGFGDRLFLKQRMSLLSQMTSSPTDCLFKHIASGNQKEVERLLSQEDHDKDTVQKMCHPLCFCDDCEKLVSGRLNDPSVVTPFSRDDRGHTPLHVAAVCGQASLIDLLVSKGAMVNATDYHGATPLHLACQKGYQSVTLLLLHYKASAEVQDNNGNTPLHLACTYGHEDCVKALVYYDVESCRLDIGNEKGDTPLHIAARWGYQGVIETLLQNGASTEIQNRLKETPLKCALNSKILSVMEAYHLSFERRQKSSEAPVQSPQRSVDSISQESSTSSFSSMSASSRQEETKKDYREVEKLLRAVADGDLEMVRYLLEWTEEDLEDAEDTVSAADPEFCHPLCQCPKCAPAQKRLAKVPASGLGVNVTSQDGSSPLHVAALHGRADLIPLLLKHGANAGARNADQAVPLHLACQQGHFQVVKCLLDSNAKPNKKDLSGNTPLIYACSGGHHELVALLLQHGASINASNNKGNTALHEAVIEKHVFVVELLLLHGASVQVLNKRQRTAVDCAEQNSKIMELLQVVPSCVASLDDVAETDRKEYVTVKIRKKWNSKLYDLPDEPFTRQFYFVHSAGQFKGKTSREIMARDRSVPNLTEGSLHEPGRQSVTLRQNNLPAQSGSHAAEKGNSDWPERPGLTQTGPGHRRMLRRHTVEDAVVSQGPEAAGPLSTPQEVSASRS
# UniProt Q9NP73, sequence (Q9NP73 whole entry, looked up): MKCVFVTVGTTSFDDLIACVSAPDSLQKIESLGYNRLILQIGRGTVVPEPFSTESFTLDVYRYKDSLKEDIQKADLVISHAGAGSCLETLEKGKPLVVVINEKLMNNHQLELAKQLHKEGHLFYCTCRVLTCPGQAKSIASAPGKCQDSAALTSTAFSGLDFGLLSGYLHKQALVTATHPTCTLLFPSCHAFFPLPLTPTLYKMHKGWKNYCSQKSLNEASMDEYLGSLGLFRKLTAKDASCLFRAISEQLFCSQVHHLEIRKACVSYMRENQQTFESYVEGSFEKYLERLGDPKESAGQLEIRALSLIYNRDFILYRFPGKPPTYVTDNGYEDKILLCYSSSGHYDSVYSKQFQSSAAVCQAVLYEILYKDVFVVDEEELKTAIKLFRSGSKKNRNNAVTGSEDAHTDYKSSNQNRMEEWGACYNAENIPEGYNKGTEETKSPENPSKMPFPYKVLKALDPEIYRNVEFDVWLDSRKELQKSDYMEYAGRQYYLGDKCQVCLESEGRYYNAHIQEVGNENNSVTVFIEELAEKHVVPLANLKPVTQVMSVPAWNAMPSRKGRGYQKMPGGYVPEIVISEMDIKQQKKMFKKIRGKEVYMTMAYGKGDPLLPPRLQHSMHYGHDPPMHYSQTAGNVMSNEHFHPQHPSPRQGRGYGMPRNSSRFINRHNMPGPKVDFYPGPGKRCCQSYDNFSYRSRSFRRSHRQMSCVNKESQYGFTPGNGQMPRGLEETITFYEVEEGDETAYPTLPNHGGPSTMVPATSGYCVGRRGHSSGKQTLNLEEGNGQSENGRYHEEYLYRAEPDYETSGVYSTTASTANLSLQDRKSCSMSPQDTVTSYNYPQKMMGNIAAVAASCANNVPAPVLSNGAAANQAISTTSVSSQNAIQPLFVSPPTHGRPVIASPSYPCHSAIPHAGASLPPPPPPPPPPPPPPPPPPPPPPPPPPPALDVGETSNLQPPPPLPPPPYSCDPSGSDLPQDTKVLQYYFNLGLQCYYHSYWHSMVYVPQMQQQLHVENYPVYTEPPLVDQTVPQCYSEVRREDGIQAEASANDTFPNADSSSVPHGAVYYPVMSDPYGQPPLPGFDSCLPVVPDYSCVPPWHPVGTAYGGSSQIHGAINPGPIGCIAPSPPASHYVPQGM
# UniProt Q9NWX5, sequence (Q9NWX5 whole entry, looked up): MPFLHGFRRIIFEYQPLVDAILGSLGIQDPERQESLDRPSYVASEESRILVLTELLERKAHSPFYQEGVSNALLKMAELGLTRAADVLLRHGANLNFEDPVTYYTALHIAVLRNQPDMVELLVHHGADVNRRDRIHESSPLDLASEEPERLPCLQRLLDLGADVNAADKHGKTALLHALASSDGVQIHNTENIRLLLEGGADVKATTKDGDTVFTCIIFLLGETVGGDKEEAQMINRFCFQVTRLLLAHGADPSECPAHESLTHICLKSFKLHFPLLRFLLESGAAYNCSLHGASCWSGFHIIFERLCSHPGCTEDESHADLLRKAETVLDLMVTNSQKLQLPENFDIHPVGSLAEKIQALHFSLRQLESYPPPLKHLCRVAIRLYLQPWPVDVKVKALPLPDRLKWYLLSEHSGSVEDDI
# UniProt P55265, sequence (P55265 whole entry, looked up): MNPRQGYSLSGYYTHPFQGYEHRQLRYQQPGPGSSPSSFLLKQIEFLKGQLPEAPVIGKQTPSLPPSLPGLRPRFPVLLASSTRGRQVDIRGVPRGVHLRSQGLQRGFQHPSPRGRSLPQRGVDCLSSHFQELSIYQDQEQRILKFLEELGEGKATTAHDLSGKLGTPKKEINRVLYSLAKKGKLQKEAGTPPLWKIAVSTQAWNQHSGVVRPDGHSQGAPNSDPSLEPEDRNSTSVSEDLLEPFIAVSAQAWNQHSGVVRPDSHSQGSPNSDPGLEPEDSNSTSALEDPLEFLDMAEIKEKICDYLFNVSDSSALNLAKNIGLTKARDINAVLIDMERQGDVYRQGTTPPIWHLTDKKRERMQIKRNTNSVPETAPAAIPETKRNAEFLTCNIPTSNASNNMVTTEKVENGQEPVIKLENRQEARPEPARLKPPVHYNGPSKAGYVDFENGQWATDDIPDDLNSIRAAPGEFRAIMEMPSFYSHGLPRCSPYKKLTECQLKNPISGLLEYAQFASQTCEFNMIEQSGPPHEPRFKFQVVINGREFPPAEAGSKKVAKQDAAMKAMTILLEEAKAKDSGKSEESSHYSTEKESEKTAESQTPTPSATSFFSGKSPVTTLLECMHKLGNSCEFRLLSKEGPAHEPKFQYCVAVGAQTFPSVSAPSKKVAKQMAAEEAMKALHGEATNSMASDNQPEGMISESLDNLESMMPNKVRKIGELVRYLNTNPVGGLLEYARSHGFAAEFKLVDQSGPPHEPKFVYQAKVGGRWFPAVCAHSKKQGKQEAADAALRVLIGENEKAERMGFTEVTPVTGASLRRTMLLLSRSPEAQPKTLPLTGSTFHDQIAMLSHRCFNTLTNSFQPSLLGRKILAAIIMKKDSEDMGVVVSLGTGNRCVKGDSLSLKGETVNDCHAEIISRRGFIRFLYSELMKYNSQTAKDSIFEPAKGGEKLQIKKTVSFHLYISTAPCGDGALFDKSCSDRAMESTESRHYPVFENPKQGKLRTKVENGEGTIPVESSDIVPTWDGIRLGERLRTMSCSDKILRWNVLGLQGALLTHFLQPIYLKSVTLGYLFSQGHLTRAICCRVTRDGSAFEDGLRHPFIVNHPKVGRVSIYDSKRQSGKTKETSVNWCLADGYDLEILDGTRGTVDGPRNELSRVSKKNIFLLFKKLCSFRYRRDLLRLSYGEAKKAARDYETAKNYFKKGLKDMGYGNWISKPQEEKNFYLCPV
# UniProt Q9Y303, sequence (Q9Y303 whole entry, looked up): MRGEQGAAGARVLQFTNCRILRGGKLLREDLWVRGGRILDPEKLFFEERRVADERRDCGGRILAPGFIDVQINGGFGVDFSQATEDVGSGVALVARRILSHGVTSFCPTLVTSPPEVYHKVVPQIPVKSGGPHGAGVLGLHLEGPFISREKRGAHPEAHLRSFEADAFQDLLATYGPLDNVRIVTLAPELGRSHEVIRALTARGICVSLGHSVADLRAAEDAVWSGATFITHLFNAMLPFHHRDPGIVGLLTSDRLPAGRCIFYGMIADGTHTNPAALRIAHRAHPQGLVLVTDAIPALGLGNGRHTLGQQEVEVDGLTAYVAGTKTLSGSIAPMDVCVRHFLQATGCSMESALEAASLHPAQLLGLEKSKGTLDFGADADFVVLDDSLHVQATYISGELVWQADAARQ
# UniProt P08758, sequence (P08758 whole entry, looked up): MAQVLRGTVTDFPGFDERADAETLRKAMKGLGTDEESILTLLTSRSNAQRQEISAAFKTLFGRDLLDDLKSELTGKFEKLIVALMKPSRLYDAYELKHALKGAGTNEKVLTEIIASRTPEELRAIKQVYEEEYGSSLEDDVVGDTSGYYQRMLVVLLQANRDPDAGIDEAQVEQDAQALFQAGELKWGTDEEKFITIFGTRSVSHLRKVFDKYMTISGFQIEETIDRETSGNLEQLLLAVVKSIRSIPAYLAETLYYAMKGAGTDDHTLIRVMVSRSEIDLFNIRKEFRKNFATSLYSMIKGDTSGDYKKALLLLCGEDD
Target,log2 fold change (lapatinib),log2 fold change (pictilisib),log2 fold change (crizotinib),log2 fold change [1],log2 fold change (duvelisib),log2 fold change (gandotinib),log2 fold change (tozasertib),log2 fold change (doramapimod),log2 fold change (bafetinib),log2 fold change [2],log2 fold change (nilotinib),log2 fold change [3],log2 fold change (dasatinib),log2 fold change [4],log2 fold change [5],log2 fold change (quisinostat),log2 fold change (tipifarnib),log2 fold change [6],log2 fold change [7],log2 fold change [8]
ASB6 (UniProt Q9NWX5),-0.04 (inactive),-0.029 (inactive),0.01 (inactive),0.093 (inactive),0.008 (inactive),-0.065 (inactive),-0.159 (inactive),0.004 (inactive),-0.055 (inactive),-0.028 (inactive),-0.024 (inactive),0.01 (inactive),0.01 (inactive),0.029 (inactive),-0.025 (inactive),-0.002 (inactive),0.041 (inactive),-0.01 (inactive),0.016 (inactive),0.08 (inactive)
AGTPBP1 (UniProt Q9UPW5),0.008 (inactive),-0.103 (inactive),-0.121 (inactive),0.018 (inactive),0.009 (inactive),-0.271 (inactive),0.028 (inactive),0.007 (inactive),0.001 (inactive),0.113 (inactive),0.077 (inactive),-0.205 (inactive),0.038 (inactive),0.1 (inactive),-0.032 (inactive),-0.197 (inactive),0.207 (inactive),0.038 (inactive),0.045 (inactive),0.115 (inactive)
ADAR isoform 4 (UniProt P55265),0.023 (inactive),-0.135 (inactive),0 (inactive),0.01 (inactive),0.016 (inactive),-0.038 (inactive),0.016 (inactive),0.069 (inactive),-0.16 (inactive),0.028 (inactive),0.006 (inactive),0.012 (inactive),-0.026 (inactive),-0.027 (inactive),0.009 (inactive),-0.114 (inactive),-0.009 (inactive),0.015 (inactive),-0.009 (inactive),0.029 (inactive)
ANLN (UniProt Q9NQW6),-0.007 (inactive),0.004 (inactive),-0.02 (inactive),-0.037 (inactive),-0.02 (inactive),0.024 (inactive),0.052 (inactive),0.01 (inactive),-0.038 (inactive),0.028 (inactive),-0.023 (inactive),0.047 (inactive),-0.009 (inactive),-0.018 (inactive),0.04 (inactive),-0.072 (inactive),-0.041 (inactive),0.006 (inactive),-0.013 (inactive),0.015 (inactive)
ANKRD27 (UniProt Q96NW4),0.025 (inactive),-0.026 (inactive),-0.095 (inactive),-0.03 (inactive),-0.025 (inactive),0.049 (inactive),0.002 (inactive),-0.009 (inactive),-0.059 (inactive),0.022 (inactive),0.016 (inactive),0.049 (inactive),-0.01 (inactive),0.061 (inactive),-0.023 (inactive),-0.177 (inactive),-0.067 (inactive),0.05 (inactive),0.025 (inactive),-0.033 (inactive)
ALG13 (UniProt Q9NP73),0.017 (inactive),-0.002 (inactive),-0.12 (inactive),-0.075 (inactive),0 (inactive),0.044 (inactive),-0.091 (inactive),-0.015 (inactive),-0.025 (inactive),0.127 (inactive),0.089 (inactive),-0.012 (inactive),-0.044 (inactive),0.218 (inactive),0 (inactive),-0.067 (inactive),-0.036 (inactive),-0.004 (inactive),0.028 (inactive),-0.009 (inactive)
ANXA5 (UniProt P08758),0.005 (inactive),-0.009 (inactive),0.046 (inactive),0.059 (inactive),-0.028 (inactive),-0.119 (inactive),0.019 (inactive),0.015 (inactive),-0.018 (inactive),-0.065 (inactive),0.031 (inactive),-0.008 (inactive),-0.009 (inactive),-0.067 (inactive),0.022 (inactive),0.111 (inactive),0.019 (inactive),0.018 (inactive),0.01 (inactive),0.012 (inactive)
ACADS (UniProt P16219),-0.004 (inactive),-0.018 (inactive),-0.027 (inactive),-0.026 (inactive),-0.003 (inactive),0.016 (inactive),-0.013 (inactive),0.008 (inactive),0.037 (inactive),0.034 (inactive),0.278 (active),-0.04 (inactive),-0.002 (inactive),-0.025 (inactive),0.033 (inactive),-0.009 (inactive),-0.018 (inactive),0.032 (inactive),0.01 (inactive),0.017 (inactive)
AMDHD2 isoform 3 (UniProt Q9Y303),0.014 (inactive),-0.081 (inactive),0.025 (inactive),0.006 (inactive),-0.043 (inactive),0.008 (inactive),-0.013 (inactive),0.003 (inactive),0.093 (inactive),0.009 (inactive),0.011 (inactive),-0.076 (inactive),-0.043 (inactive),-0.027 (inactive),0.026 (inactive),0.035 (inactive),0.01 (inactive),-0.011 (inactive),-0.022 (inactive),0.002 (inactive)
AIMP2 (UniProt Q13155),-0.006 (inactive),0.015 (inactive),-0.047 (inactive),0.05 (inactive),-0.018 (inactive),-0.12 (inactive),0.041 (inactive),0.029 (inactive),-0.03 (inactive),-0.032 (inactive),0.015 (inactive),-0.015 (inactive),-0.048 (inactive),-0.002 (inactive),-0.007 (inactive),-0.009 (inactive),-0.003 (inactive),0.045 (inactive),-0.012 (inactive),-0.007 (inactive)
